Data reported in PubChem BioAssay (NCI).
The panel holds about 79,000 compounds, 15% with a hit somewhere; the sample as a whole holds those more often. Calls of active or inactive are those of the source. Rule as the data show it: active = growth inhibition above about 70%; inactive = the rest.

Legend:
[1] = NCI Yeast Anticancer Drug Screen. Data for the rad52 strain (AID 147);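 also: 0% = growth of vehicle-treated control cultures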; conditions: S. cerevisiae rad52 mutant growth inhibition, hits give high values
In short: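 Inhibition of yeast growth, referenced to vehicle controls, was the measured output for a strain with defective DNA damage repair.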

[2] = NCI Yeast Anticancer Drug Screen. Data for the wt1 strain (AID 149);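 also: 0% = growth of vehicle-treated wt1 cultures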; conditions: S. cerevisiae wt1 strain (SPY 50644) growth inhibition, hits give high values
In short: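 Each compound is tested on wt1 yeast and the loss of growth versus vehicle gives the inhibition value.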

[3] = NCI Yeast Anticancer Drug Screen. Data for the mgt1 strain (AID 153); conditions: S. cerevisiae mgt1 mutant growth inhibition, hits give high values
In short: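 In the mgt1 strain, test compounds were added and growth inhibition was determined relative to vehicle-treated controls.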

[4] = NCI Yeast Anticancer Drug Screen. Data for the rad50 strain (AID 155);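 also: 0% = growth of vehicle-only cultures of the same strain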; conditions: S. cerevisiae rad50 strain growth inhibition, hits give high values
In short: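 Vehicle-treated cultures provide the reference for the growth inhibition reported for compound-exposed, repair-deficient yeast.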

[5] = NCI Yeast Anticancer Drug Screen. Data for the mec2-1 strain (AID 157); conditions: S. cerevisiae mec2-1 strain, hits give high values
In short: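 Each compound was tested on mec2-1 yeast, a strain altered in DNA damage repair or cell cycle control. Growth inhibition is reported relative to vehicle.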

[6] = NCI Yeast Anticancer Drug Screen. Data for the rad14 strain (AID 159);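 also: 0% = growth of vehicle-treated control cultures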; conditions: S. cerevisiae rad14 strain growth inhibition, hits give high values
In short: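 Inhibition of growth is reported for a repair-deficient yeast mutant following compound treatment, calculated relative to cultures that received vehicle.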

[7] = NCI Yeast Anticancer Drug Screen. Data for the sgs1 mgt1 strain (AID 161);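 also: 0% = growth of cultures given vehicle only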; conditions: S. cerevisiae sgs1 mgt1 strain, hits give high values
In short: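 Read-out: growth inhibition vs vehicle controls. Cells: mutant yeast strain deficient in DNA damage repair.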

[8] = NCI Yeast Anticancer Drug Screen. Data for the CLN2oe strain (AID 163);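 also: 0% = growth of vehicle-only control cultures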; conditions: S. cerevisiae CLN2oe strain, hits give high values
In short: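 First, the altered yeast strain was treated with each compound; second, its growth was measured; finally, inhibition was derived by comparison with vehicle controls.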

[9] = NCI Yeast Anticancer Drug Screen. Data for the cln2 rad14 strain (AID 165);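 also: 0% = growth equal to vehicle treated cultures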; conditions: S. cerevisiae cln2 rad14 strain, hits give high values
In short: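 Test compounds were added to cln2 rad14 yeast cultures; inhibition of growth was then determined by comparison with vehicle treatment.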

[10] = NCI Yeast Anticancer Drug Screen. Data for the bub3 strain (AID 167); conditions: S. cerevisiae bub3 mutant strain, hits give high values
In short: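 Mutant yeast screening strain plus compound; vehicle-treated cultures serve as the 0% inhibition reference.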

[11] = NCI Yeast Anticancer Drug Screen. Data for the wt2 strain (AID 169); conditions: S. cerevisiae wt2 strain growth inhibition, hits give high values
In short: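 The panel's yeast strains carry defined changes in DNA repair or cell cycle genes. Each strain is grown with compound, and growth loss is scored relative to vehicle.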

[12] = NCI Yeast Anticancer Drug Screen. Data for the mlh1 strain (AID 171);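 also: 0% = growth of vehicle-treated control cultures of the same strain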; conditions: S. cerevisiae mlh1 strain growth inhibition, hits give high values
In short: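 Inhibition values reflect reduced yeast growth in the presence of compound, referenced to vehicle controls, using a strain chosen for its alteration in DNA repair or cell cycle control.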

[13] = NCI Yeast Anticancer Drug Screen. Data for the sgs1 strain (AID 173);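 also: 0% = growth of vehicle-only control cultures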; conditions: S. cerevisiae sgs1 mutant, hits give high values
In short: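 Vehicle-treated cultures served as reference for growth inhibition of a yeast strain altered in DNA damage repair or cell cycle control after compound exposure.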

[14] = NCI Yeast Anticancer Drug Screen. Data for the mlh1 rad18 strain (AID 175); conditions: S. cerevisiae mlh1 rad18 strain growth inhibition, hits give high values
In short: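 Inhibition values reflect reduced growth of mutant yeast versus vehicle-treated controls following compound exposure; the mutations affect DNA damage repair.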

[15] = NCI Yeast Anticancer Drug Screen. Data for the rad18 strain (AID 177); conditions: S. cerevisiae rad18 mutant growth inhibition, hits give high values
In short: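 Steps: expose repair-mutant yeast to compound; measure growth; express as inhibition relative to vehicle control.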

[16] = NCI Yeast Anticancer Drug Screen. Data for the rad50EPP+ strain (AID 151);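 also: 0% = growth of vehicle-treated control cultures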; conditions: S. cerevisiae rad50 mutant strain, hits give high values
In short: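 Genetically defined yeast (rad50EPP+, DNA damage repair alteration) is grown with compound, and inhibition of growth is expressed relative to vehicle-treated controls.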

[17] = at 5.0 µM (retest, dose inferred, filed as 0.5)
[18] = at 50.0 µM (retest, dose inferred, filed as 5.0)

Measured: growth inhibition

CCC(=O)c1cc(C(=O)C(=S)SC)cc(C(=O)C(=S)SC)c1
active: [1]; at 11.0 µM 97% | [1]; at 33.0 µM 97% | [1]; at 100.0 µM 90% | [2]; at 11.0 µM 93% | [2]; at 33.0 µM 98% | [2]; at 100.0 µM 96% | [3]; at 11.0 µM 99% | [3]; at 33.0 µM 98% | [3]; at 100.0 µM 95% | [4]; at 11.0 µM 96% | [4]; at 33.0 µM 97% | [4]; [18] 96% | [4]; at 50.0 µM 85.4% | [4]; at 100.0 µM 89% | [5]; at 11.0 µM 98% | [5]; at 33.0 µM 98% | [5]; [18] 96% | [5]; at 50.0 µM 86.8% | [5]; at 100.0 µM 95% | [6]; at 11.0 µM 94% | [6]; at 33.0 µM 98% | [6]; at 100.0 µM 95% | [7]; [18] 96% | [7]; at 50.0 µM 85.3% | [8]; at 11.0 µM 96% | [8]; at 33.0 µM 98% | [8]; at 100.0 µM 91% | [9]; at 50.0 µM 88.7% | [10]; at 11.0 µM 98% | [10]; at 33.0 µM 98% | [10]; at 50.0 µM 86.7% | [10]; at 100.0 µM 91% | [11]; at 11.0 µM 98% | [11]; at 33.0 µM 98% | [11]; at 100.0 µM 94% | [12]; at 11.0 µM 98% | [12]; at 33.0 µM 96% | [12]; at 100.0 µM 93% | [13]; at 11.0 µM 98% | [13]; at 33.0 µM 98% | [13]; at 100.0 µM 95% | [14]; [18] 96% | [14]; at 50.0 µM 86.8% | [15]; at 11.0 µM 97% | [15]; at 33.0 µM 98% | [15]; at 100.0 µM 94%
inactive: [1]; at 1.2 µM 1% | [1]; at 3.7 µM 57% | [2]; at 1.2 µM -2% | [2]; at 3.7 µM 17% | [3]; at 1.2 µM -12% | [3]; at 3.7 µM 51% | [4]; at 1.2 µM 1% | [4]; at 3.7 µM 43% | [4]; [17] 30% | [5]; at 1.2 µM -9% | [5]; at 3.7 µM 36% | [5]; [17] 56% | [6]; at 1.2 µM 1% | [6]; at 3.7 µM 22% | [7]; [17] 22% | [8]; at 1.2 µM 28% | [8]; at 3.7 µM 69% | [9]; [17] -3% | [9]; [18] 37% | [10]; at 1.2 µM 6% | [10]; at 3.7 µM 44% | [10]; [17] 35% | [10]; [18] 68% | [11]; at 1.2 µM 19% | [11]; at 3.7 µM 59% | [12]; at 1.2 µM 0% | [12]; at 3.7 µM 40% | [13]; at 1.2 µM 27% | [13]; at 3.7 µM 62% | [14]; [17] 42% | [15]; at 1.2 µM -6% | [15]; at 3.7 µM 49%

O=C(NNc1ccccc1)c1ccc(Cl)c(Cl)c1
active: [16]; at 100.0 µM 74% | [15]; at 100.0 µM 88%
inactive: [1]; at 1.2 µM -1% | [1]; at 3.7 µM 2% | [1]; at 11.0 µM 5% | [1]; at 33.0 µM 26% | [1]; at 100.0 µM 58% | [16]; at 1.2 µM -1% | [16]; at 3.7 µM 5% | [16]; at 11.0 µM 13% | [16]; at 33.0 µM 33% | [3]; at 1.2 µM -1% | [3]; at 3.7 µM -1% | [3]; at 11.0 µM 2% | [3]; at 33.0 µM 8% | [3]; at 100.0 µM 23% | [4]; at 1.2 µM 2% | [4]; at 3.7 µM 5% | [4]; [17] 4% | [4]; at 11.0 µM 11% | [4]; at 33.0 µM 21% | [4]; [18] -4% | [4]; at 50.0 µM 38.6% | [4]; at 100.0 µM 61% | [5]; at 1.2 µM -4% | [5]; at 3.7 µM -3% | [5]; [17] -9% | [5]; at 11.0 µM -5% | [5]; at 33.0 µM 2% | [5]; [18] 3% | [5]; at 50.0 µM 40.9% | [5]; at 100.0 µM 23% | [6]; at 1.2 µM -2% | [6]; at 3.7 µM -2% | [6]; at 11.0 µM 3% | [6]; at 33.0 µM 4% | [6]; at 100.0 µM 23% | [7]; [17] 5% | [7]; [18] 19% | [7]; at 50.0 µM 44.2% | [8]; at 1.2 µM -7% | [8]; at 3.7 µM -3% | [8]; at 11.0 µM 0% | [8]; at 33.0 µM 14% | [8]; at 100.0 µM 40% | [9]; [17] 31% | [9]; [18] 18% | [9]; at 50.0 µM 0.2% | [10]; at 1.2 µM -5% | [10]; at 3.7 µM -2% | [10]; [17] -5% | [10]; at 11.0 µM -7% | [10]; at 33.0 µM 2% | [10]; [18] 13% | [10]; at 50.0 µM 30.3% | [10]; at 100.0 µM 14% | [11]; at 1.2 µM 1% | [11]; at 3.7 µM -1% | [11]; at 11.0 µM 2% | [11]; at 33.0 µM 15% | [11]; at 100.0 µM 37% | [12]; at 1.2 µM -2% | [12]; at 3.7 µM -3% | [12]; at 11.0 µM -3% | [12]; at 33.0 µM 8% | [12]; at 100.0 µM 47% | [13]; at 1.2 µM -3% | [13]; at 3.7 µM -3% | [13]; at 11.0 µM -1% | [13]; at 33.0 µM 17% | [13]; at 100.0 µM 47% | [14]; [17] 6% | [14]; [18] 61% | [14]; at 50.0 µM 44.9% | [15]; at 1.2 µM 2% | [15]; at 3.7 µM 4% | [15]; at 11.0 µM 6% | [15]; at 33.0 µM 37%
